Data on 37 compounds can be found in PubChem BioAssay (NCI).

“And” between values parts separate entries of the source, which are not always exact repeats. Identical values can stand only once. This is part of a sample that, as a whole, favours compounds with a hit. Of some 79,000 tested, about 15% had one in any assay. The source made the active and inactive calls. Cut-off read from the data, not from the text of the source: active = growth inhibition above about 70%; inactive = the rest.

The assay in a line: NCI Yeast Anticancer Drug Screen. Data for the rad50 strain (AID 155).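 Note: 0% = growth of vehicle-only cultures of the same strain.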 The conditions noted are these: S. cerevisiae rad50 strain growth inhibition; at 5.0 µM (retest, dose inferred, filed as 0.5); stronger effect = higher value. The method in brief: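 A DNA repair-deficient yeast mutant serves as the test organism; compound-induced growth inhibition is calculated against vehicle-treated cells.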
As to `OCC1OC(n2cnc3c(=S)nc[nH]c32)C(O)C1O` (configuration not stated), the growth inhibition is -3% (inactive).
Consider `CCOC(=O)C(C(=O)c1ccccc1)C(=O)c1ccccc1`, for which the growth inhibition was 29% (inactive).
The figure for `COC1/C=C\C=C(/C)C(=O)Nc2cc3nc4ccc(Br)cc4oc-3c(c2=O)CC(C)CC(OC)C(O)C(C)/C=C(\C)C1OC(N)=O` (configuration not stated) is 44% (inactive); for `Nc1ccc([N+](=O)[O-])c(S(=O)(=O)O)c1` it is -160% (inactive); for `CCOc1ccc2ccccc2c1C(Cc1ccc(Cl)cc1)NCCO` (configuration not stated) it is -1% (inactive).
As for `O=C1C(=Cc2ccc(O)cc2)N=C(c2ccccc2)N1n1c(-c2ccccc2)nc2ccccc2c1=O`, the figure is 2% (inactive).
As for `Cc1nc2ccccc2cc1CCl`, the growth inhibition is -113% (inactive).
For the compound `Cc1cc(NS(=O)(=O)c2ccc(N=Nc3cc(N=Nc4ccc(S(=O)(=O)Nc5cc(C)nc(C)n5)cc4)c4c(NC(=O)C(Cl)Cl)cccc4c3OC(=O)C(Cl)Cl)cc2)nc(C)n1` (tested in a mixture with another compound), the growth inhibition was 16% (inactive).
As for `CCCCCCN(CCCCCC)C(=O)C1=C(C)NC(C)=C(C(=O)N(CCCCCC)CCCCCC)C1`, the figure is 1% (inactive); as for `O=[N+]([O-])Cc1cnc2nncn2n1`, -6% (inactive); as for `COc1ccc(N/N=C(\CCN(C)C)c2ccccc2)cc1`, 7% (inactive).
`O=C(O)/C(=C(/c1ccccc1)c1ccc(Cl)cc1)c1ccccc1`: the growth inhibition was 35% (inactive).
As for `c1ccc([P+](CCCCCCCC[P+](c2ccccc2)(c2ccccc2)c2ccccc2)(c2ccccc2)c2ccccc2)cc1`, the growth inhibition is 40% (inactive).
As for `OCCNc1nc(NCCO)c2nc(-c3ccccc3)c(-c3ccccc3)nc2n1`, the figure is 8% (inactive) and -2% (inactive); as for `OC(c1ccccc1)(c1ccccc1)c1ccccc1` (tested in a mixture with another compound), -5% (inactive); as for `CC(=O)Nc1c(Cl)c(Cl)c2c(c1Cl)Cc1cc(Cl)ccc1-2`, 99% (active).
On to `Cc1cc(C)nc(NS(=O)(=O)c2ccc(Nc3c4ccccc4nc4c(C(=O)NCCCN(CCO)CCO)cccc34)cc2)n1`, for which the growth inhibition is -20% (inactive).
For `CCn1c2ccccc2c2ccc(N=Cc3ccc(N(C)C)cc3)cc21`, the growth inhibition is 1% (inactive).
As for `O=C(C(=Cc1ccccc1)C(=O)c1ccccc1)c1ccccc1`, the figure is 42% (inactive); as for `c1ccc(C2=NC(c3ccccc3)=NS(S3=NC(c4ccccc4)=NC(c4ccccc4)=N3)=N2)cc1` (configuration not stated), 27% (inactive).
Consider `Nc1nc(-c2ccccn2)cc2ccccc12`, for which the growth inhibition is 5% (inactive).
As for `CCN(CC)CCCn1c2cc(=O)c(=O)cc-2[nH]c2cc(C)ccc21`, the figure is 1% (inactive); as for `COc1cc(O)ccc1C(=S)SC`, 6% (inactive); as for `O=[N+]([O-])C1=C(c2ccccc2)SC=C(c2ccccc2)S1`, 6% (inactive) and -1% (inactive).
As for `N#CC1(C2SCCS2=O)C2=C(C(=O)c3ccccc3C2=O)N2CCCC21` (configuration not stated), the figure is 17% (inactive); as for `O=C1C=CC(=O)C(C2OC(=O)C(Br)=C2Br)=C1` (configuration not stated), -14% (inactive).
Take `CN1CCN(CCCN2c3ccccc3Sc3ccc(C(F)(F)F)cc32)CC1`: the growth inhibition was -13% (inactive) and -1% (inactive).
For `Cc1ccc(S(=O)(=O)C23C(N=NC2(C)C)C3(C)C)cc1` (configuration not stated), the growth inhibition was 10% (inactive).
As for `COC(=O)C(=O)C(C(=O)C(c1ccccc1)c1ccccc1)c1nc2n(c1O)/C(=N/C(=O)Nc1ccc(Cl)cc1)N=N2` (configuration not stated), the figure is 0% (inactive).
As for `O=C(O)c1ccc2c(c1)Cc1cc([N+](=O)[O-])ccc1-2`, the figure is -3% (inactive); as for `O=c1[nH]c2cc([N+](=O)[O-])ccc2nc1/C=C(\O)c1ccc([N+](=O)[O-])cc1`, 21% (inactive).
In the case of `c1ccc(C(c2ccccc2)n2ccnc2)cc1`, the growth inhibition is -95% (inactive).
The figure for `c1ccc2c(c1)CNc1ccccc1-2` is 4% (inactive).
As for `COC(=O)c1nnn(-c2ccc(S(N)(=O)=O)cc2)c1N`, the growth inhibition was -9% (inactive).
Regarding `COC(=O)c1ccc(O)c(OC)c1`, the growth inhibition was -1% (inactive).
In the case of `O=c1[nH]c(SCc2c(Cl)c(Cl)c(Cl)c(Cl)c2Cl)nc(=S)[nH]1`, the growth inhibition is 1% (inactive).
On to `Cc1nc2c(ccc3[nH]c4ccccc4c32)s1`, for which the growth inhibition was 7% (inactive).
